Bioassay records: PubChem BioAssay, several laboratories
Only some compounds are listed: those with a hit (about 2% of all), similar ones and a draw of the others.
CHT block = inhibits the human high affinity choline transporter | CHT-expressing cells, membrane potential dye, choline response; active compounds read low | B-score at 10 µM | 310,000 compounds, 0.86% hits | AID 488975;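 active means B-score over 3 SD under the library average, and starting fluorescence ratio not unusually high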;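 further: choline stimulus applied at its EC90 after an EC20 pre-addition; B-score computed on integrated fluorescence ratio after choline addition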
Target sequence (Q9GZV3 whole entry, looked up): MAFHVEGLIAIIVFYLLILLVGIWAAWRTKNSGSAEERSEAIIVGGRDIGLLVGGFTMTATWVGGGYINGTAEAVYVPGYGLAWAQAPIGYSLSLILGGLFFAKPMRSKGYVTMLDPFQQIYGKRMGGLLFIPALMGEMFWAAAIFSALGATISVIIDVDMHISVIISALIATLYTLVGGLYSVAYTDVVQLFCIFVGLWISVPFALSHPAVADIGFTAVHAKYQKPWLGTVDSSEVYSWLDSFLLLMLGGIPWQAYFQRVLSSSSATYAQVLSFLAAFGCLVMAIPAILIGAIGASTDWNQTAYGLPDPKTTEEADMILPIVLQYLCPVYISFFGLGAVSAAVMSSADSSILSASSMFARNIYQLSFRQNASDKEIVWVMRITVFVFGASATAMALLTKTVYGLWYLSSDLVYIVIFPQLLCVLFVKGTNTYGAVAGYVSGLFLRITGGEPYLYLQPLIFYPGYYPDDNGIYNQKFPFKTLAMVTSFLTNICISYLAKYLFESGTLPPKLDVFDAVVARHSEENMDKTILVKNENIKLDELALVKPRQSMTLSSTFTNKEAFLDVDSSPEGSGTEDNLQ
CHT allo act = allosteric activators of human choline transporter CHT; Q9GZV3; B-score at 10 µM; 310,000 compounds, 0.49% hits; CHT-expressing cells, membrane potential dye, choline EC20; active compounds read high; LV-AA mutant CHT in HEK293 cells; AID 488977;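 active means initial fluorescence not abnormally high and integrated response B-score, plate-corrected, over 3 SD above library mean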
TAG inh = triacylglycerol accumulation inhibition; 230,000 compounds, 0.66% hits; H9c2 cells, Nile Red lipid (TAG) fluorescence; cells loaded with 200 µM oleic acid; inhibition, % at 12.5 µM;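 active means pattern-corrected inhibition of lipid staining of at least 50% with the nuclear-stain viability signal not falling by more than 50%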;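 further: 0% = DMSO wells and 100% = triacsin C control wells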
Kir21 block = inhibitors of mouse Kir2.1 inward-rectifier potassium channel; P35561; HEK293-Kir2.1, FluxOR thallium flux fluorescence; active compounds read low; B-score at 10 µM; 310,000 compounds, 0.85% hits;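 active means fluorescence ratio B-score at or below minus 3 SD of library scores, with starting-brightness B-score within 2 SD, cut at about -4.2 in these data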;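 further: channel flux triggered by added potassium and thallium sulfate stimulus; B-score of peak minus minimum fluorescence over baseline after thallium stimulus; more negative B-score means stronger Kir2.1 block with less thallium influx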
CHT act confirm = human CHT activation, confirmatory screen; CHT-expressing cells, membrane potential dye fluorescence (FDSS); % of choline EC20–EC90 response window; HEK293 expressing CHT LV-AA mutant; choline added at its EC20; shares compounds with CHT allo act; activation, % at 10 µM; 2,500 compounds, 91% hits;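 active means primary screen active, with duplicate mean activation above negative control mean plus 3 SD, cut at about 11% in these data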
HEK293 MP dye = CHT activator counter-screen hit in parental HEK293 cells | ratio readout change at 10 µM, hits read low | membrane potential dye fluorescence (FDSS); measured after EC20 choline addition | shares compounds with CHT allo act | 2,500 compounds, 62% hits;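 active means duplicate-averaged ratio beyond 3 SD from buffer wells, up or down, though filed actives are nearly all decreases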
Active calls of the source: *; i = inactive; nt = not tested or not shown.

SMILES	CHT block	CHT allo act	TAG inh	Kir21 block	CHT act confirm	HEK293 MP dye
Cc1cccc(COCC(Cc2ccccc2)N2CCN(C(=O)c3ccc(C(F)(F)F)cc3)CCC2=O)c1 (configuration not stated)	i	i	-7	1.1	35*	i
CCN(CC)S(=O)(=O)c1cc(NC(=O)c2cccc(N3C(=O)CCC3=O)c2)ccc1Cl	i	i	7	1.7	nt	nt
Cc1nnc(C)n1/N=C/c1cc2ccccc2nc1Cl	i	8.6*	3	0.73	51*	-55*
N=C(N)SCc1nc2ccccn2c1Br	i	i	nt	-0.75	nt	nt
Cc1nnc(N2CCC(C(=O)N3CCCCC3)CC2)c2nn(-c3ccc(Cl)cc3)c(C)c12	i	i	nt	0.32	39*	i
CCN1C(=O)N[C@@H](c2cccc(C(F)(F)F)c2)C(C(=O)OC)=C1C	i	i	-10	-2.4	nt	nt
CCOC(=O)c1c(C)n(-c2ccccc2)c2ccc(OCCN(C)C)cc12	i	i	nt	-3.1	31*	i
C=CC[n+]1c(-c2ccc(OC)c(OC)c2)csc1NNC(=O)Nc1ccccc1	i	i	nt	2.3	8	i
CC(C)C(=O)N1CCN(c2ccccc2NC(=O)c2cccc(Cl)c2)CC1	i	6.6*	3	-0.49	18*	i
N#Cc1cc([N+](=O)[O-])ccc1NCCCn1ccnc1	i	7.3*	nt	0.29	62*	-59*
Cn1c(CNC(=O)c2ccc(Cl)cc2)nnc1SCC(=O)N1CCOCC1	i	i	2	0.9	nt	nt
CN(C)C1=NC[C@H](Cc2ccccc2)N1CC1CCCC1	i	i	7	nt	nt	nt
Cc1cc(C)c2cccc(N)c2n1	i	i	nt	-0.43	nt	nt
C=CCn1c(SCC(=O)Nc2ccc(OC)cc2)nc2c([nH]c3ccccc32)c1=O	i	i	5	0.79	nt	nt
C/C(=N\NC(=O)Cn1nc(C)c([N+](=O)[O-])c1C)c1ccco1	i	i	7	-0.82	nt	nt
CCc1cc2c(CN3CCN(CCO)CC3)cc(=O)oc2cc1O	i	i	-3	0.76	37*	-30*
COc1ccc(-c2cn(-c3ccc(OC)cc3)c3[n+]2-c2ccccc2CC3)cc1	i	9.5*	nt	-3.5	53*	i
O=C1CC[C@H](OCc2ccccc2)CCN1[C@H](CSc1ccccc1)Cc1ccccc1	i	i	-10	-0.54	nt	nt
CCCc1cc(=O)[nH]c(SCCN2C(=O)c3ccccc3C2=O)n1	i	i	-2	-1.8	nt	nt
Cc1ccc(CN(C)CC(=O)Nc2ccccc2C(=O)NC2CC2)o1	nt	nt	0	nt	nt	nt
COc1cc(C2=NOC(C(=O)Nc3c(C)n(C)n(-c4ccccc4)c3=O)C2)cc(OC)c1OC (configuration not stated)	i	i	-10	0.39	nt	nt
O=C(/C=C/c1ccccc1)NC1CC2CCCC(C1)N2Cc1ccccc1 (configuration not stated)	i	i	nt	0.67	nt	nt
COc1cc(C(=O)Nc2cc(S(=O)(=O)N3CCOCC3)ccc2N2CCN(C)CC2)cc(OC)c1OC	nt	nt	11	nt	nt	nt
Cn1c(=O)c(=O)n(C)c2cc(N3CCCC3)c(NS(=O)(=O)c3ccc(Cl)cc3)cc21	i	6.6*	nt	1.9	55*	-55*
CC(C)(C)OC(=O)N1Cc2ccccc2C[C@H]1C(=O)NC1CCCC1	i	i	nt	-0.09	2	i
SMILES	CHT block	CHT allo act	TAG inh	Kir21 block	CHT act confirm	HEK293 MP dye
O=C(CCc1ccccc1)NCC(c1ccco1)N1CCc2ccccc21 (configuration not stated)	i	7.5*	25	-2.8	14*	i
NC(=NC(=O)c1ccc(Cl)cc1)N1N=CCC1c1ccccc1 (configuration not stated)	i	i	-1	-0.22	nt	nt
COc1ccc(CNCc2ccc([N+](=O)[O-])cc2)cc1OC	i	i	5	-0.08	nt	nt
CN1CCN(c2nc(-c3ccccn3)nc3ccccc23)CC1	i	9.1*	nt	0.4	55*	-94*
CCCCCn1c(CN2CCN(C(=O)OCC)CC2)nc2c1c(=O)n(C)c(=O)n2C	i	i	nt	0.41	nt	nt
NC(Cc1ccc(F)cc1)c1csc(Nc2ccc(S(N)(=O)=O)cc2)n1 (configuration not stated)	nt	nt	-9	nt	nt	nt
Cc1ccc(-c2nn3c(C)nnc3s2)cc1NC(=O)c1cccnc1	i	8.3*	-1	-1.6	59*	-54*
CCCC[C@H]1COCCS(=O)(=O)N1Cc1cccc([N+](=O)[O-])c1	i	6.5*	3	-1.4	13*	i
O=C(NC1CCN(Cc2ccccc2)CC1)c1cccc(OC(F)F)c1	i	i	nt	-0.63	nt	nt
c1ccc(CN2CCN(CCCNc3ccc4nnc(-c5ccccc5)n4n3)CC2)cc1	i	7.8*	12	0.76	54*	-48*
CCc1nc2ccc(Cc3ccc4nc(CC)[nH]c4c3)cc2[nH]1	i	7.1*	nt	-2.4	49*	-52*
Cc1sc2nc3ccc(N4CCCC4)nn3c(=O)c2c1C	i	i	-1	-0.66	38*	-38*
COC(=O)CCCC1=CC2=C(c3ccccc3)C(=O)C(C)(OC(=O)C3CCCC3)C(=O)C2=CN1C1CCCC1 (configuration not stated)	i	11*	15	1.6	36*	i
COc1ccc2[nH]c(C)c(CCNC(=S)Nc3ccc(C)cc3)c2c1	i	i	nt	0.28	nt	nt
O=C(CSCc1ccccc1)NCCc1ccc(F)cc1	i	i	nt	0.94	nt	nt
C[N+](C)(C)CCCCCCCCCC[N+](C)(C)C	i	7.8*	-19	0.93	43*	-52*
CCOc1ccccc1N1CCN(Cc2cnc(-c3ccccc3)[nH]2)CC1	i	i	8	-0.03	nt	nt
CCOC(=O)c1cc(-c2ccccc2)sc1NC(=O)C(C)C	i	i	nt	-0.16	nt	nt
CCOC(=O)C1(CCOc2ccccc2)CCN(Cc2cccn2-c2ncccn2)CC1	i	15*	-1	-1.4	38*	i
